Compounds without any hit were thinned out: in the full panel of roughly 83,000, 20% have a hit.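 Single-concentration screen, 48 h exposure, 96-well plates. Endpoint: percent growth. Below 10 = active.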 Unmarked numbers belong to inactive results. Active and inactive are the calls of the source.
What was measured:
Assay in all cases: NCI-60 one-dose screen, 48 h (100 = growth as untreated, 0 = no growth, -100 = all killed)
SR leukemia = details: 10 µM unless noted
RPMI-8226 leukemia = details: 10 µM unless noted
OVCAR-8 ovarian = details: 10 µM unless noted
OVCAR-5 ovarian = details: 10 µM unless noted
OVCAR-4 ovarian = details: 10 µM
SK-OV-3 ovarian = details: 10 µM unless noted
OVCAR-3 ovarian = details: 10 µM unless noted
HS 578T breast = details: 10 µM unless noted
NCI/ADR-RES ovarian = details: 10 µM unless noted
T-47D breast = details: 10 µM unless noted
BT-549 breast = details: 10 µM unless noted
MDA-MB-435 melanoma = details: 10 µM unless noted
SW-620 colon = details: 10 µM unless noted
MCF7 breast = details: 10 µM unless noted
HCT-116 colon = details: 10 µM unless noted
HCC-2998 colon = details: 10 µM unless noted
KM12 colon = details: 10 µM unless noted

SMILES	growth (SR leukemia)	growth (RPMI-8226 leukemia)	growth (OVCAR-8 ovarian)	growth (OVCAR-5 ovarian)	growth (OVCAR-4 ovarian)	growth (SK-OV-3 ovarian)	growth (OVCAR-3 ovarian)	growth (HS 578T breast)	growth (NCI/ADR-RES ovarian)	growth (T-47D breast)	growth (BT-549 breast)	growth (MDA-MB-435 melanoma)	growth (SW-620 colon)	growth (MCF7 breast)	growth (HCT-116 colon)	growth (HCC-2998 colon)	growth (KM12 colon)
COc1cc(C(=O)/C=C/c2c(-c3ccc(F)cc3)nc3sccn23)cc(OC)c1OC	26%	-44.2% (active)	34.8%	88%	25.7%	47.4%	4.69% (active)	46.1%	10.4%	19.8%	19.2%	-72.7% (active)	13.7%	-8.44% (active)	23.3%	73.1%	-12.1% (active)
ClC1=C(Cl)C(Cl)=C(Cl)C1=Cc1ccccc1	4.43% (active)	-22.7% (active)	-18.9% (active)	-60.9% (active)	-20.3% (active)	38.8%	-96.5% (active)	6.95% (active)	-26.5% (active)	-26.4% (active)	-82.1% (active)	-54% (active)	-56.2% (active)	-29.3% (active)	-99% (active)	-82.8% (active)	-84.7% (active)
O=[N+]([O-])c1cc([N+](=O)[O-])c(NN=C(c2ccc(O)cc2)c2ccc(O)cc2)cc1Cl	18.8%	67%	-76.6% (active)	78.1%	-47.7% (active)	99.5%	-94.6% (active)	-55.6% (active)	-56.8% (active)	-50.4% (active)	-11.6% (active)	-62.1% (active)	-75% (active)	-65.4% (active)	-91.1% (active)	-93.5% (active)	-77.7% (active)
O=c1c2c3c(sc2n2cnnc2n1Cc1ccccc1)CCCC3	78.6%	72.8%	97.4%	89.6%	106%	106%	98%	94.2%	96.9%	38.4%	95.7%	113%	113%	96.6%	122%	105%	113%
Cc1cc(SC#N)ncn1	109%	101%	96.2%	115%	103%	105%	100%	105%	103%	104%	126%	107%	106%	93.3%	99.5%	–	104%
Ic1ccc2[nH]cc(SSc3c[nH]c4ccc(I)cc34)c2c1	13.8%	3.93% (active)	32.6%	42.7%	25.3%	-20.1% (active)	-9.35% (active)	65.7%	7.06% (active)	26.7%	31.5%	24.3%	39.4%	-29.4% (active)	10.1%	4.84% (active)	6.3% (active)
CCC(Br)(CC)C(=O)c1ccc(OCC(=O)O)c(Cl)c1Cl	120%	121%	97.4%	106%	97.4%	94.3%	116%	107%	99.1%	112%	79.1%	101%	112%	92.8%	102%	91.5%	103%
COc1cc(NN=C(c2ccc(O)cc2)c2ccc(O)cc2)c([N+](=O)[O-])cc1[N+](=O)[O-]	50.6%	81.5%	-31.7% (active)	24.1%	88.9%	5.8% (active)	60.9%	93.8%	8.39% (active)	-10.1% (active)	111%	95.6%	98.9%	1.9% (active)	1.31% (active)	2.63% (active)	73.2%
COc1ccc2nc3ccccc3c(NCCNCCO)c2c1	-11.1% (active)	2.45% (active)	5.82% (active)	-4.97% (active)	-10.4% (active)	16.5%	-41.6% (active)	-25.4% (active)	68.7%	4.93% (active)	8.11% (active)	-53.8% (active)	-18.3% (active)	2.08% (active)	-36.5% (active)	-72.5% (active)	-30.5% (active)
CCCCCCCCCCCCCCNC(=O)Nc1ccc(Cl)c(Cl)c1	95%	72.6%	30.5%	64.8%	24.7%	73%	15.5%	84.2%	-0.731% (active)	33.9%	24.7%	18.3%	32.9%	30%	23.6%	14.5%	35.8%
C1=C[C@H]2O[C@@H]1c1ccc3[nH]ccc3c12	84.6%	93.8%	104%	105%	115%	98.7%	110%	119%	63.7%	110%	108%	0.425% (active)	73.4%	96.1%	97.9%	86.7%	79.5%
NC1=NC(=O)NC1(c1ccccc1)c1ccccc1	97.9%	94.3%	97.7%	83.2%	105%	92.7%	105%	98.3%	106%	80.3%	131%	104%	99.2%	99.8%	99.9%	–	103%
CCCCCC1CCCCN1C(=O)OCCCC (configuration not stated)	108%	73.2%	106%	101%	103%	105%	104%	122%	91.8%	99.1%	–	105%	111%	96.7%	109%	–	104%
Nc1nnc(CSc2nnc3n(Cc4ccccc4)c(=O)c4c5c(sc4n23)CCCC5)s1	84%	65.4%	98.7%	103%	98.8%	42.7%	92.3%	106%	94.4%	74%	117%	106%	110%	-30.9% (active)	89.5%	105%	121%
Cc1ccc(S(=O)(=O)Oc2ccc([N+](=O)[O-])cc2[N+](=O)[O-])cc1	56.6%	53.2%	78.8%	111%	63.6%	119%	107%	123%	85.1%	94.5%	-8.38% (active)	25.2%	18.4%	70.7%	5.12% (active)	99.8%	102%
C#CC(OC(=O)N(C)C)(c1ccccc1)c1ccc(F)cc1 (configuration not stated)	108%	128%	93.5%	93.4%	107%	114%	133%	128%	89.3%	100%	111%	120%	107%	113%	105%	86.3%	107%
Nc1cc(NN=C(c2ccc(O)cc2)c2ccc(O)cc2)c([N+](=O)[O-])cc1[N+](=O)[O-]	39.2%	74.3%	-75.8% (active)	-50.9% (active)	76.1%	-44.4% (active)	82%	71.4%	7.33% (active)	-55.9% (active)	102%	96.5%	101%	-60.5% (active)	-61.8% (active)	-97.6% (active)	71.5%
COc1ccc(C2CC(c3cc(OC)c(OC)c(OC)c3)=NN2C(C)=O)cc1OCC(=O)Nc1nc2ccc(C(F)(F)F)cc2s1 (configuration not stated)	63.4%	42%	62.3%	117%	69.5%	97%	67.1%	26.4%	63%	67.5%	47.5%	69.5%	84.7%	65%	30.5%	92.3%	64.5%

Reference: PubChem BioAssay (NCI)
